# Laboratory results: PubChem BioAssay (NCATS)
# “And” between values parts separate entries of the source, which are not always exact repeats. Equal entries are not always repeated. Inconclusive results are not listed. A number with no mark means an inactive call. The source made the active and inactive calls. Unless noted, calls come from the whole dose curve; as a rule, active = well fitted curve in the direction sought with a large enough effect; inconclusive = small, poorly fitted or top-dose-only effect, or another doubt; inactive = no such curve, though single readings can be large; an effect the other way counts as inactive or inconclusive.
# Tested on: not listed separately
# Assay: Cytotoxicity counterscreen for inhibitors of SARS-CoV-2 cell entry (AID 1645845; calls by dose curve; note: nearly all actives have a fitted effect of over 50% in size; for activity change, negative = cytotoxicity: % is set by controls: 0 for no effect and ±100 for the full control effect)
# Details: cell viability (SARS-CoV-2 entry assay cells); series mostly up to 57.1 µM; activity change, negative = cytotoxicity: at the top concentration
# In short: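 48 h compound treatment (after 1 h preincubation), HEK293-ACE2 cells, 37 C/5% CO2; ATP luminescence endpoint; normalized to cell wells and media blanks.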
Structure (SMILES),outcome,"activity change, negative = cytotoxicity",Potency
COc1cc2nc(N3CCN(C(=O)C4COc5ccccc5O4)CC3)nc(N)c2cc1OC (stereo unspecified),inactive,–,–
C[C@H]1c2cccc(O)c2C(O)=C2C(=O)[C@]3(O)C(O)=C(C(N)=O)C(=O)[C@@H](N(C)C)[C@@H]3[C@@H](O)[C@@H]21,–,-4.83%,–
COC(=O)N[C@H](C(=O)N[C@@H](Cc1ccccc1)[C@@H](O)CN(Cc1ccc(-c2ccccn2)cc1)NC(=O)[C@@H](NC(=O)OC)C(C)(C)C)C(C)(C)C,inactive,–,–
CCCCc1oc2ccccc2c1C(=O)c1cc(I)c(OCCN(CC)CC)c(I)c1,–,–,inactive
CCN(CC)CCOC(=O)C1(C2CCCCC2)CCCCC1,–,-3.3%,–
C#Cc1cccc(Nc2ncnc3cc(OCCOC)c(OCCOC)cc23)c1,–,–,inactive
CN1CCc2cccc3c2[C@H]1Cc1ccc(O)c(O)c1-3,inactive,–,–

# Tested on: not listed separately
# Assay: Primary qHTS for inhibitors of nuclear receptor binding SET domain protein 2 (NSD2) in an isogenic RCH-ACV NSD2 p.E1099K mutant (9B) (AID 1645876); note: nearly all actives have a fitted effect of over 70% in size; note: potency is the fitted concentration of half-maximal effect; for activity change, negative = viability loss: % is set by controls: 0 for no effect and ±100 for the full control effect
# Details: RCH-ACV (leukaemia line) NSD2 E1099K (9B) viability, CellTiter-Glo, 72 h; series mostly up to 44.9 µM; activity change, negative = viability loss: at the top concentration
Structure (SMILES),Potency,"activity change, negative = viability loss"
C[C@H]1O[C@@H](O[C@H]2[C@@H](O)C[C@H](O[C@H]3[C@@H](O)C[C@H](O[C@H]4CC[C@@]5(C)[C@H](CC[C@@H]6[C@@H]5CC[C@]5(C)[C@@H](C7=CC(=O)OC7)CC[C@]65O)C4)O[C@@H]3C)O[C@@H]2C)C[C@H](O)[C@@H]1O,16.8 nM (active) and 19.2 nM (active),–
CC(C)(C)CC(C)(C)c1ccc(O)cc1,24.3 µM (active),–
O=c1oc2ccccc2c(O)c1C(CC(O)c1ccc(-c2ccc(Br)cc2)cc1)c1ccccc1 (stereo unspecified),–,-22.7%

# Biological target: Rap guanine nucleotide exchange factor 3 (Homo sapiens) (UniProt O95398)
# Assay: Confirmatory qHTS for agonist of cAMP-regulated guanine nucleotide exchange factor 3 (EPAC1) (AID 1645881);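 note: EPAC1 catalysed release of BODIPY-GDP from Rap1B seen as fluorescence loss; 100% = effect of cAMP agonist control; nearly all actives have a fitted effect of over 75% in size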
# Details: EPAC1 Rap1B BODIPY-GDP exchange fluorescence, 100% = cAMP control response; series mostly up to 154 µM; activation: at the top concentration
# Sequence of Rap guanine nucleotide exchange factor 3 (Homo sapiens) (O95398 whole entry, looked up): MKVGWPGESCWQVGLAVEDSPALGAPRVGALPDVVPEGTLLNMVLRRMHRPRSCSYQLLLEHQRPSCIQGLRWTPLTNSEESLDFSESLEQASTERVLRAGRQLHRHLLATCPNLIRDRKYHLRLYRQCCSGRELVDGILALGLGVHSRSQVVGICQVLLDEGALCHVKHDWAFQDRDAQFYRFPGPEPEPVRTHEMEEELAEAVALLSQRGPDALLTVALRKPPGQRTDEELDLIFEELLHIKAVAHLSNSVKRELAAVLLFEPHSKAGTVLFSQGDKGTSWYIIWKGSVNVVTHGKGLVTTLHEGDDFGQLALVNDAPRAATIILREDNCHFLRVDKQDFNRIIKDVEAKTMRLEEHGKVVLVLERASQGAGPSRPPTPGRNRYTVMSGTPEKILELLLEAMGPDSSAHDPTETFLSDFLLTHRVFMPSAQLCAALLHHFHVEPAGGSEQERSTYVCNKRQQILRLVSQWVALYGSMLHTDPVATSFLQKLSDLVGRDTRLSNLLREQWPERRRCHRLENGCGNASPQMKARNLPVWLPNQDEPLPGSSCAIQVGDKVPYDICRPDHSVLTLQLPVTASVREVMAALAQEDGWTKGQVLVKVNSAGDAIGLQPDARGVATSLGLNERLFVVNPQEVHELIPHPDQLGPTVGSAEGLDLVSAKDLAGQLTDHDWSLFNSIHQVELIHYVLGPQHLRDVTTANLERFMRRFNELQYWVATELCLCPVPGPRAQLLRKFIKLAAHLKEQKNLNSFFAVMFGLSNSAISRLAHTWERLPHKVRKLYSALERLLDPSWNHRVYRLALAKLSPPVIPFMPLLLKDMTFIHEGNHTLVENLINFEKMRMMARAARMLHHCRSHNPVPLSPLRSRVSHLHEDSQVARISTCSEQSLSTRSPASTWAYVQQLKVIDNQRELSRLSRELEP
Structure (SMILES),activation,outcome
C[C@H]1O[C@@H](O[C@H]2[C@@H](O)C[C@H](O[C@H]3[C@@H](O)C[C@H](O[C@H]4CC[C@@]5(C)[C@H](CC[C@@H]6[C@@H]5CC[C@]5(C)[C@@H](C7=CC(=O)OC7)CC[C@]65O)C4)O[C@@H]3C)O[C@@H]2C)C[C@H](O)[C@@H]1O,-16.6%,–
CC(C)(C)CC(C)(C)c1ccc(O)cc1,–,inactive
O=c1oc2ccccc2c(O)c1C(CC(O)c1ccc(-c2ccc(Br)cc2)cc1)c1ccccc1 (stereo unspecified),-0.358%,–

# Biological target: Rap guanine nucleotide exchange factor 4 (Homo sapiens) (UniProt Q8WZA2)
# Assay: Confirmatory qHTS for agonist of cAMP-regulated guanine nucleotide exchange factor 4 (EPAC2) (AID 1645884);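 note: nucleotide exchange releases bodipy-GDP from Rap1 and this lowers its fluorescence; % is set by controls: 0 for no effect and ±100 for the full control effect; nearly all actives have a fitted effect of over 65% in size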
# Details: EPAC2 GEF activity, Rap1B-BODIPY-GDP fluorescence, percent relative to cAMP agonist control; series mostly up to 154 µM; activation: at the top concentration
# Sequence of Rap guanine nucleotide exchange factor 4 (Homo sapiens) (Q8WZA2 whole entry, looked up): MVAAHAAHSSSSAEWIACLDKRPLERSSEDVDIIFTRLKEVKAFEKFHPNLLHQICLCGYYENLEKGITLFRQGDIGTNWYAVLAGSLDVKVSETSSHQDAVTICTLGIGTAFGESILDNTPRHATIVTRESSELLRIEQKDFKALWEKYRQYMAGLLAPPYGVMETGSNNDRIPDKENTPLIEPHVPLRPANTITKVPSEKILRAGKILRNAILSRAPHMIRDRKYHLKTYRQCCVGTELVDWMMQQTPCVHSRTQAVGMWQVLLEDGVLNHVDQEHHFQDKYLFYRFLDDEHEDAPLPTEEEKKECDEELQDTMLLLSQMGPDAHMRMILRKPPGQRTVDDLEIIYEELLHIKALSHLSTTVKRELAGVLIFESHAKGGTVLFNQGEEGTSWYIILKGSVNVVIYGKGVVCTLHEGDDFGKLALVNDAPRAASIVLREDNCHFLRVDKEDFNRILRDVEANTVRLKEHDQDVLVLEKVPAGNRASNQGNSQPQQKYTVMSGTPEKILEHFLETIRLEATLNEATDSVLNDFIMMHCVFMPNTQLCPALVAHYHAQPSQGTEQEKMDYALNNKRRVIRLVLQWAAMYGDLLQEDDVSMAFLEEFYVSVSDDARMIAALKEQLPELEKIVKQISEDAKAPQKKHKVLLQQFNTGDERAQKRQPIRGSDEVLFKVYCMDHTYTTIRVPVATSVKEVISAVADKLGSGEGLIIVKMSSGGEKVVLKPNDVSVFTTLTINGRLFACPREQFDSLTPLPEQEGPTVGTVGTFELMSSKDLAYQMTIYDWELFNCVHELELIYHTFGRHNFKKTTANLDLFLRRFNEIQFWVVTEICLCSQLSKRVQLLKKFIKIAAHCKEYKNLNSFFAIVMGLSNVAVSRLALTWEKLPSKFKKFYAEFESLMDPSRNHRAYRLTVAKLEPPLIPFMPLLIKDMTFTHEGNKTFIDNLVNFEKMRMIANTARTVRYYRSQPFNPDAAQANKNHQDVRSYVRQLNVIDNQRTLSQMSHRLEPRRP
Structure (SMILES),activation,outcome
C[C@H]1O[C@@H](O[C@H]2[C@@H](O)C[C@H](O[C@H]3[C@@H](O)C[C@H](O[C@H]4CC[C@@]5(C)[C@H](CC[C@@H]6[C@@H]5CC[C@]5(C)[C@@H](C7=CC(=O)OC7)CC[C@]65O)C4)O[C@@H]3C)O[C@@H]2C)C[C@H](O)[C@@H]1O,-9.95%,–
CC(C)(C)CC(C)(C)c1ccc(O)cc1,–,inactive
O=c1oc2ccccc2c(O)c1C(CC(O)c1ccc(-c2ccc(Br)cc2)cc1)c1ccccc1 (stereo unspecified),7.44%,–
